Laboratory results from PubChem BioAssay.
The source made the active and inactive calls.

Columns and labels:
Albumin (Bos taurus) = Albumin (Bos taurus) (UniProt P02769); assay: bovine serum albumin binders on microarray, profiling panel, artefact control for SMM control protein annotation, biochemical, small-molecule microarray, Alexa647 label, 635/667 nm fluorescence (AID 1118); conditions: BSA-A647 binding, fluorescence 635 nm, higher = more signal;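 further: score merges 667 nm emission intensity and signal-to-noise per printed compound spot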
[1] = small-molecule microarray binders of probe aXIP, primary screen, biochemical, NeuroSMM set, 635/667 nm fluorescence (AID 1119); conditions: higher = more signal, called active from +8 up or from −8 down;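 further: probe is the protein aXip251-270 applied at 1 µg/mL to compound-printed slides; binding of probe to printed compounds measured as 667 nm fluorescence plus signal to noise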
[2] = small-molecule binders of probe aNOTCH3, primary screen, biochemical, small-molecule microarray, 635/667 nm fluorescence (AID 1120); conditions: higher = more signal;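 further: probe is a biotin-tagged antibody raised against NOTCH3 rather than NOTCH3 protein; score merges spot fluorescence near 667 nm with spot signal to noise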
[3] = small-molecule binders of probe aNOTCH2, primary screen, biochemical, small-molecule microarray, 635/667 nm fluorescence (AID 1121); conditions: higher = more signal;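 further: score merges feature fluorescence read at 667 nm with its signal to noise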
[4] = target: Carbonic anhydrase 2 (Homo sapiens) (UniProt P00918); assay: CAII small-molecule binders, profiling panel, biochemical, small-molecule microarray, Alexa647-labelled CAII (AID 1122); conditions: CAII-A647 binding fluorescence, higher = more signal
[5] = COS7 lysate on small-molecule microarray, probe aHis, 635 nm (AID 1123); conditions: COS7 cell lysate, fluorescence, higher = more signal;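 further: z-score combines 667nm fluorescence intensity with signal-to-noise per printed compound spot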
[6] = compound binding in COS7 lysate, probe aLAP1, primary screen, cell lysate, small-molecule microarray (AID 1124); conditions: probe aLAP1, fluorescence, higher = more signal;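 further: lysate comes from COS7 cells expressing LAP1 and is applied at 0.3 µg/mL; score merges spot fluorescence near 667 nm with signal-to-noise over triplicate slides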
Sam68 (KHDRBS1) = assay: Sam68 small-molecule binders, primary screen, biochemical, small-molecule microarray, 635 nm fluorescence (AID 1125); conditions: small-molecule microarray binding, higher = more signal;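 further: score merges 667 nm channel intensity with signal to noise over triplicate slides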
[7] = system: Chordin-like protein 2 (CHRDL2); assay: CHRDL2 small-molecule binders, primary screen, biochemical, small-molecule microarray, 635 nm fluorescence (AID 1126); conditions: small-molecule microarray binding, fluorescence 635 nm; higher = more signal;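 further: printed compound slides probed with Chrdl2 protein at 4 µg/mL for 1 h at 4 C; score merges 667 nm emission intensity with signal to noise over three replicate slides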
[8] = target: Concanavalin-A (Canavalia ensiformis) (UniProt P02866); assay: ConA small-molecule binders, primary screen, artefact control for SMM control protein annotation, biochemical, small-molecule microarray, Alexa647 label, 635 nm (AID 1127); conditions: ConA-A647 binding fluorescence, higher = more signal;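 further: z combines 667 nm emission intensity with signal-to-noise across three replicate slides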
[9] = anti-His antibody binders, primary screen, artefact control for SMM control protein annotation, biochemical, small-molecule microarray, 635 nm fluorescence (AID 1128); conditions: anti-His Alexa647 antibody binding, higher = more signal;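 further: score merges feature fluorescence with signal-to-noise for each printed compound spot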
[10] = system: Human papillomavirus type 1a E7 protein (residues 1-88); assay: HPV1a E7 small-molecule binders, primary screen, biochemical, small-molecule microarray, residues 1-88, 635 nm (AID 1129); conditions: small-molecule microarray binding, fluorescence 635 nm; higher = more signal
[11] = target: Focal adhesion kinase 1 (Homo sapiens) (UniProt Q05397); assay: small-molecule microarray binders of FAK, primary screen, biochemical, 635/667 nm fluorescence, BSA, DTT (AID 1130); conditions: PTK2 binding, 635 nm fluorescence, higher = more signal;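 further: composite of spot emission at 667 nm and signal to noise over triplicate slides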
[12] = system: Fibrinogen (Alexa647-labelled); assay: fibrinogen binders on compound microarrays, profiling panel, artefact control for SMM control-protein annotation, biochemical, small-molecule microarray, 635/667 nm fluorescence (AID 1131); conditions: fibrinogen-A647 binding fluorescence, higher = more signal;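 further: z-score merges 667 nm fluorescence with per-spot signal-to-noise over triplicate slides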
[13] = target: Follistatin (Homo sapiens) (UniProt P19883); assay: follistatin binders on small-molecule microarrays, primary screen, biochemical, small-molecule microarray, 635/667 nm fluorescence (AID 1132); conditions: FST binding, 635 nm fluorescence, higher = more signal
[14] = target: Fibroblast growth factor 2 (Homo sapiens) (UniProt P09038); assay: FGF2 binders on small-molecule microarrays, primary screen, biochemical, small-molecule microarray, 635/667 nm fluorescence (AID 1133); conditions: small-molecule microarray binding, FGF2, fluorescence 635/667; higher = more signal
[15] = mitochondrial membrane potential change in A549 cells, profiling panel, cell-based, JC-1 fluorescence, basal, 24 h, 100 nL (AID 1138); conditions: higher = more signal;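 further: A549 lung adenocarcinoma cells under basal conditions with no added stimulus; test concentration not given here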
Lefty1 = Lefty1 binders on small-molecule microarrays, primary screen, biochemical, small-molecule microarray, 635/667 nm fluorescence (AID 1139); conditions: small-molecule microarray binding, fluorescence 635/667; higher = more signal
[16] = system: wheat germ agglutinin (Triticum aestivum), Alexa647-labelled; assay: wheat germ agglutinin binders on compound microarrays, profiling panel, artefact control for SMM control-protein annotation, biochemical, small-molecule microarray, 635/667 nm fluorescence (AID 1140); conditions: WGA-A647 binding, 635 nm fluorescence, higher = more signal;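 further: score merges 667 nm feature emission with signal to noise over triplicate slides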
[17] = target: Luciferin 4-monooxygenase (Photinus pyralis) (UniProt P08659); assay: firefly luciferase enzyme inhibitors, primary screen, biochemical, luminescence, purified enzyme, 2006 set (AID 1141); conditions: SteadyGlo luminescence, 30 min, higher = more signal, called active from +8 up or from −8 down;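 further: cell-free assay with purified firefly luciferase at 100 ng per well in PBS; test concentration not given here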
Luciferin 4-monooxygenase (Photinus pyralis), sequence (P08659 whole entry, looked up): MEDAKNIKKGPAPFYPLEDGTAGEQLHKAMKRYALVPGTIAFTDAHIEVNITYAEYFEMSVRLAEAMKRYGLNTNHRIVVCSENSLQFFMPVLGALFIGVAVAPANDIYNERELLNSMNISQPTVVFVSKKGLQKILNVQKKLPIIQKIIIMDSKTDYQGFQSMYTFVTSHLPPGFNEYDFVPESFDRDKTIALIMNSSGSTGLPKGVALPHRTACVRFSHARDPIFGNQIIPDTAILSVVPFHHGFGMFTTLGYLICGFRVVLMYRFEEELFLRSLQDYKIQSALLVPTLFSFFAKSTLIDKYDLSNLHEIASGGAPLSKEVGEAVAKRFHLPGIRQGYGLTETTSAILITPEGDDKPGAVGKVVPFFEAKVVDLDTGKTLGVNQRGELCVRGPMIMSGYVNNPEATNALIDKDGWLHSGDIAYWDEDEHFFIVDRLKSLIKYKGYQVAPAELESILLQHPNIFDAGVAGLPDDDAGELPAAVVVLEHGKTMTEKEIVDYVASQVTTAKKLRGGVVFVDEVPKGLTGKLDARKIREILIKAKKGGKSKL

Focal adhesion kinase 1 (Homo sapiens), sequence (Q05397 whole entry, looked up): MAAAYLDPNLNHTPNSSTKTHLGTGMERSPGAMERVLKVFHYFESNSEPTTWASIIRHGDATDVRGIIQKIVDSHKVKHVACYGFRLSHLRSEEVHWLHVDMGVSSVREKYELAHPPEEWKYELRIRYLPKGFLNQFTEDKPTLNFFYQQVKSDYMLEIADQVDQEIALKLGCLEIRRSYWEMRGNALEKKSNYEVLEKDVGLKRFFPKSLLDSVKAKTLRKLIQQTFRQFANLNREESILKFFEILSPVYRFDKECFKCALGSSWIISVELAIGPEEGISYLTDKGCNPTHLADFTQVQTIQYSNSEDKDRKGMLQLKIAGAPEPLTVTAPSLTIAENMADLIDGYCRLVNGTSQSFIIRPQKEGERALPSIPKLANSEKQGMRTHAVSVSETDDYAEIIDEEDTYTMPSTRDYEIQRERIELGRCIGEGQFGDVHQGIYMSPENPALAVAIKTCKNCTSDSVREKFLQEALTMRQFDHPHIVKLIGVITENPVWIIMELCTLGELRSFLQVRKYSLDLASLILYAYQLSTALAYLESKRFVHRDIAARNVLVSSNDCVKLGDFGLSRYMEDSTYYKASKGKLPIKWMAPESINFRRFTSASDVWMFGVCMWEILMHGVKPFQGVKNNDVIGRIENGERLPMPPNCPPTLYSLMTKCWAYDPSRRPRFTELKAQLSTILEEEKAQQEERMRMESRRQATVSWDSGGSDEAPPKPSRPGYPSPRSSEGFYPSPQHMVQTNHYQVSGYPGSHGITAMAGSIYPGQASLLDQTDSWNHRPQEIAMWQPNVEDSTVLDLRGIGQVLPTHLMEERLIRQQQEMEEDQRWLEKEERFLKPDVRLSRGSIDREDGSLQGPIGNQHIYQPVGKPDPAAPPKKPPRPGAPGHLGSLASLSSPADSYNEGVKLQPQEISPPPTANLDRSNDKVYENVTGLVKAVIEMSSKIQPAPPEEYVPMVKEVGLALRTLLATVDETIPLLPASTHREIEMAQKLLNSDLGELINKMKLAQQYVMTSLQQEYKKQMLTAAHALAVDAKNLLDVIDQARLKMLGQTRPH
Concanavalin-A (Canavalia ensiformis), sequence (P02866 whole entry, looked up): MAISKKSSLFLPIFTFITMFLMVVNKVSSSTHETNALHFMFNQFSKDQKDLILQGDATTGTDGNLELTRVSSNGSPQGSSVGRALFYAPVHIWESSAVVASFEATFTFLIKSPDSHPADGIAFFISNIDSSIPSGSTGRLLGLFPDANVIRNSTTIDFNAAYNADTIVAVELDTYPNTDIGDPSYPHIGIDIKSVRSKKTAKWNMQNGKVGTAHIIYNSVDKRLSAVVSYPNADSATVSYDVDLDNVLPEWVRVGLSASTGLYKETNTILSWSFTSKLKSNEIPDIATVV
Follistatin (Homo sapiens), sequence (P19883 whole entry, looked up): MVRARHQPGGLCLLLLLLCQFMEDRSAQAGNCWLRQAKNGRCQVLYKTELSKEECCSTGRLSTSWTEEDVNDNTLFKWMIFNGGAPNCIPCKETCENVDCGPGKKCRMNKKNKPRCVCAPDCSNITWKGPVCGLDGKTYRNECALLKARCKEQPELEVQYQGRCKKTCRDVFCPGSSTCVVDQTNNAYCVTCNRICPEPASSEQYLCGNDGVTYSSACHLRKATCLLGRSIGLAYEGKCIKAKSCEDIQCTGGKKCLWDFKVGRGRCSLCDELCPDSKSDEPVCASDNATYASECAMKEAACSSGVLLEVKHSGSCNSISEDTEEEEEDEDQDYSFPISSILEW
Fibroblast growth factor 2 (Homo sapiens), sequence (P09038 whole entry, looked up): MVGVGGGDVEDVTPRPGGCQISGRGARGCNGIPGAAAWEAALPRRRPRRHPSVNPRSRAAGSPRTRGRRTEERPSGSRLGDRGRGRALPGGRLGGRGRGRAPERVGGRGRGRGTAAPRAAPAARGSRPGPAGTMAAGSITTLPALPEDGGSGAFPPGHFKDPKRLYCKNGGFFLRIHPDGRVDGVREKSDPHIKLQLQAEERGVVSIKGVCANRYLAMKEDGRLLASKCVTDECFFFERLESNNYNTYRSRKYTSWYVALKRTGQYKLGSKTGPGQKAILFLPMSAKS
Albumin (Bos taurus), sequence (P02769 whole entry, looked up): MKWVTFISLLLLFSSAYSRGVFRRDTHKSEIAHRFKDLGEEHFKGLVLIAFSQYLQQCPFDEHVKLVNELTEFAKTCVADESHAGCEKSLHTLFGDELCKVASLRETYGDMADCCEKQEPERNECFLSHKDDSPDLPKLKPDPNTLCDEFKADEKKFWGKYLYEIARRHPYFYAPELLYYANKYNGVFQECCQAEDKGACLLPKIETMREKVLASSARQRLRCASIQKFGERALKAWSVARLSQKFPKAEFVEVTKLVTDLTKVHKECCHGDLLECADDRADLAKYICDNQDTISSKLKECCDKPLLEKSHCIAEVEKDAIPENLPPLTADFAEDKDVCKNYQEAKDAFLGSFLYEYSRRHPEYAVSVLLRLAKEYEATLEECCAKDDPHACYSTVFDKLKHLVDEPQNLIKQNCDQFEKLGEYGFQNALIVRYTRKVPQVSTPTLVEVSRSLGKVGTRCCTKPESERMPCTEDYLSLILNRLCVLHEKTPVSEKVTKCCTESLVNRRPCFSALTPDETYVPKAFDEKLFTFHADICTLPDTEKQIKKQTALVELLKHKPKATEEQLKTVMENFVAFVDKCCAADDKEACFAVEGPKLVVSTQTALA

Compound | composite z-score (Albumin (Bos taurus)) | composite Z-score [1] | composite z-score [2] | composite z-score [3] | composite z-score [4] | composite z-score [5] | composite z-score [6] | composite z-score (Sam68 (KHDRBS1)) | composite z-score [7] | composite z-score [8] | composite z-score [9] | composite z-score [10] | composite z-score [11] | composite z-score [12] | composite z-score [13] | composite z-score [14] | z-score [15] | composite z-score (Lefty1) | composite z-score [16] | z-score [17]
CCOC(=O)C[C@H]1[C@H](OC(=O)c2ccc(-c3ccccc3)cc2)[C@@H](NC(=O)Cc2ccc(OC)cc2)c2cc(OCCCO)ccc2N1C(=O)c1ccccc1 | 0.167 | 0.0175 (inactive) | 0.15 | -0.135 | -0.0516 | 0.614 | -0.105 | 0.264 | -0.348 | 0.0776 | 0.0013 | -0.483 | 0.0865 | 0.44 | 0.349 | 0.0164 | 0.188 | 0.299 | 0.241 | 0.785 (inactive)
C=C(CCCC)/C(=C/C[C@H](OC(C)=O)c1ccccc1OCCO)c1cc(C(=O)OC)ccc1OC | 0.0908 | 0.0578 (inactive) | -0.141 | -0.117 | 0.767 | 0.0095 | 0.095 | 0.287 | -0.193 | -0.701 | -0.33 | 0.0376 | -0.0155 | -0.438 | 0.0341 | -0.196 | 1.39 | 0.0742 | -0.4 | -0.687 (inactive)
Cc1ccccc1C(O)C1C=CC2C(=O)N(c3ccccc3)C(=O)C2N1Nc1ccc(C(C)C)cc1 (stereo not given) | 0.868 | 0.403 (inactive) | 0.344 | -0.0983 | 0.304 | 2.1 | 0.68 | 1.15 | -0.219 | 1.15 | 0.0147 | 1.14 | 0.655 | 0.997 | 1.02 | -0.144 | -0.504 | 0.383 | 0.882 | -0.263 (inactive)
C=C(CCCC)/C(=C/C[C@H](OC(=O)c1ccncc1)c1ccccc1OCCO)c1cnc2ccccc2c1 | 0.0803 | -0.153 (inactive) | 0.0259 | -0.182 | 0.862 | 1.25 | 0.406 | 1.16 | 0.66 | 1.14 | 0.997 | 1.08 | 0.166 | 0.47 | 1.27 | 0.912 | 0.957 | 1.14 | 1.14 | -0.372 (inactive)
C=C(/C(=C/C[C@H](OC(C)=O)c1ccccc1OCCO)c1cnc2ccccc2c1)C(C)C | 0.0816 | -0.323 (inactive) | 0.16 | -0.102 | 0.722 | 0.202 | -0.0507 | 0.461 | 0.384 | 0.922 | -0.577 | 0.0336 | 0.119 | -0.498 | 1.3 | 0.58 | 1.12 | 0.505 | 1.07 | -1.14 (inactive)
COc1cc2c(cc1O)C(c1cccs1)N(C)CC2 (stereo not given) | 0.393 | -0.0667 (inactive) | -0.28 | -0.182 | 0.311 | 0.0056 | -0.465 | -1.2 | -0.231 | -1.2 | -1 | -1.33 | 0.756 | -0.861 | -0.123 | -0.0571 | -0.278 | -0.574 | -1.05 | 0.146 (inactive)
COC(=O)[C@@]1(CCC(=O)OC(C)(C)C)N=C(c2ccc(OCCCO)cc2)O[C@H]1c1ccccc1N=[N+]=[N-] | 0.373 | 0.455 (inactive) | -0.076 | -0.127 | 0.508 | 1.95 | 0.333 | 0.201 | -0.436 | 0.721 | 0.421 | 1.17 | 0.723 | 0.942 | 1.24 | 0.0436 | 1.01 | 0.303 | 0.658 | -7.29 (inactive)
C=C(COC)/C(=C/C[C@@H](OC(C)=O)c1ccc(OCCO)cc1)c1cnc2ccccc2c1 | 0.0772 | -0.225 (inactive) | 0.112 | -0.14 | 0.913 | -0.161 | 0.999 | 0.74 | 1.41 | 1.14 | 0.616 | 0.328 | -0.514 | 0.869 | 1.41 | 1.55 | 0.379 | 1.29 | 0.857 | -0.846 (inactive)
C=CC1(C(=O)OC)CC=C(C(=O)OC)CC1 (stereo not given) | 0.714 | 0.257 (inactive) | -0.0077 | -0.0661 | 0.613 | 0.732 | 0.872 | 0.82 | 0.556 | 0.339 | 0.731 | 0.901 | 0.286 | 0.862 | 0.65 | 0.653 | 0.263 | 0.308 | 0.184 | 0.723 (inactive)
C=C(/C(=C/C[C@H](OC(C)=O)c1ccc(CO)o1)c1cc(C(=O)OC)ccc1OC)C(C)C | 0.222 | 0.72 (inactive) | -0.0328 | -0.148 | 0.646 | 0.356 | -0.185 | 0.271 | -0.649 | -0.237 | -0.978 | -0.184 | -0.0384 | -1.25 | 0.467 | 0.539 | -0.483 | 0.864 | -1.24 | -1.33 (inactive)
COC(=O)[C@@]1(Cc2ccc(F)cc2)[C@H]2c3cc(C(=O)N(C)C)n(Cc4ccccc4)c3C[C@H]2CN1C(=O)c1ccccc1 | 0.816 | 0.0843 (inactive) | 0.215 | 0.0431 | 0.183 | 2.05 | 0.495 | 0.78 | -0.643 | 1.04 | 1.38 | 0.789 | -0.109 | 0.91 | 0.787 | -0.525 | 0.906 | 0.0954 | 1.16 | 2.14 (inactive)
